# Laboratory results as given in the supplement of paper PMC10338343.
# ± gives the standard deviation. Whole data set: some 6,200 sequences, median “pre-steady-state target cleavage rate” near 0.29, cut for the highest 2% near 2. The list comes from a sample in which the highest values are over-represented; it also holds similar and randomly drawn sequences.
# System: MIWI (PIWIL1) piRISC loaded with piRNA #1 (30 nt)
# Test: pre-steady-state target cleavage rate (min^-1); MIWI and MILI are mouse PIWI proteins and EfPiwi is from a freshwater sponge; tags in brackets are library labels; higher = faster piRNA-guided slicing of the target
# Settings: guide: piRNA #1 5'p-UGAGGUAGUAGGUUGUAUAGUAUCCAGAGG; auxiliary factor: 500 nM mouse GTSF1
# Method in brief: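 Cleave-'n-Seq used a transcribed, DNA-blocked target RNA library at 0.1 nM and active affinity-purified piRISC with one synthetic guide at 1 nM, with or without 500 nM GTSF1 partner protein, in HEPES–potassium acetate buffer at 33 °C for 0–8 or 0–960 min. Uncleaved targets were sequenced and normalised to depth and to weakly complementary targets, and three trials were pooled with k3 capped at 0.0001 min^-1. The pre-steady-state cleavage rate was estimated by a burst-and-steady-state fit.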
row,Sequence,pre-steady-state target cleavage rate
1,GGAGUGGAUACUAUACAACCUACUAACCUCA,0.901 ± 0.053
2,GGACUGGAUUCUAUACAACCUACUACCUCA,1.63 ± 0.11
3,GCUCUGGUUACUAUACAACCUACAACCUCA,1.33 ± 0.079
4,GCUCAGCAUACUAUACAACCUACUACCUCA,1.83 ± 0.11
5,GGAGACCUAUGUAUAGAACCUUCUACCUCA,0.0033 ± 0.0012
6,GGUCUGGUUACUUUACAACCUACUACCUCA,1.69 ± 0.13
7,GCUCUCGAUACUAUACAACCUUCUACCUCA,0.639 ± 0.034
8,GCUCUGGUUACUUUACAACCUACUACCUCA,1.7 ± 0.089
9,GGAGACCUAUCUAUACAACCUACUUCCUGA,0.0338 ± 0.01
10,CCUCUGGAUACUAUACAACCCUACUACCUCA,0.00658 ± 0.0036
11,GGUCUGCAUACUAUACAACCUACUACCUCA,1.71 ± 0.1
12,GGAGUGGAUACUAUACAAGCUACUUCCUCA,0.374 ± 0.031
13,GCUCUGGAUACUAUACAACCUACUUACCUCA,2.1 ± 0.13
14,GGAGACCUAUGUAUACAAUCUACUACCUCA,0.0144 ± 0.0036
15,GGAGACCAUACUUUACAACCUACUACCUCA,1.3 ± 0.087
16,CCUCUGGAUACUAUACAACCUACUUCCACA,0.337 ± 0.05
17,GGAGACCAUACUAUACAACCUACCUACCUCA,1.06 ± 0.066
18,CCUCUUGGAUACUAUACAACCUACUACCUCA,2.3 ± 0.12
19,GGAGUGGAUACUAUCACAACCUACUACCUCA,1.49 ± 0.12
20,GCUCUCGGAUACUAUACAACCUACUACCUCA,1.76 ± 0.088
21,GGACUGGAUACUAUACAACGUACUACCUGA,0.377 ± 0.047
22,GGAGAGGAUACUAUAGCAACCUACUACCUCA,0.61 ± 0.07
23,CCUCUGGAUACUAUACAACCUACUACUCUCA,2.32 ± 0.16

row,Sequence,pre-steady-state target cleavage rate
1,GGACAGGUUACUAUACAACCUACUACCUCA,1.9 ± 0.14
2,GGAGACCAUACUAUUCAACCUACUACCUGA,0.64 ± 0.075
3,GGAGACCUAACUAAACAACCUACUAGCUCA,0.0502 ± 0.019
4,GGAGAGGAUACUAUACAACCUAGUACCUCA,0.145 ± 0.031
5,GGAGACCUAACUAUACAACGUACUACCACA,0.165 ± 0.031
6,GGUCUGGUUUCUAUACAACCUACUACCUCA,1.8 ± 0.12
7,GGAGACGAUACUAUACAACCUACUACCUCG [g2:g24:cont:t1G],1.1 ± 0.063
8,CCUCUGGAUACUAUACAACCUAACUACCUCA,0.0333 ± 0.0068
9,CCUCUGGAUACUAUACAACCUCACUACCUCA,0.0086 ± 0.0033
10,GGACUGGAUACCUAUACAACCUACUACCUCA,1.15 ± 0.095
11,GGAGACGAAACUAUACAAGCUACUACCUCA,0.872 ± 0.057
12,GCUCUGGAUACUAUCACAACCUACUACCUCA,1.62 ± 0.12
13,GGACUGGAUAGUAUACAACCUUCUACCUCA,0.575 ± 0.045
14,GCUCAGGUUACUAUACAACCUACUACCUCA,2.01 ± 0.12
15,GGUCUGGAAACUAUUCAACCUACUACCUCA,1.58 ± 0.096
16,GGAGACGAUACUAUACAACCUACUACCUUA,1.35 ± 0.09
17,GGUCUGGAUACUAUACAACCUACUUACCUCA,1.23 ± 0.084
18,GGAGACCUAUCUAUACUACCUACUACCUCA,0.0899 ± 0.011
19,CCUCUGGAUACUAUAUAACCUACUACCUCA,2.07 ± 0.12
20,GCUCUGAGAUACUAUACAACCUACUACCUCA,2.07 ± 0.12
21,GCUCUGGUUACUAUACAACCUACUACCACA,2.3 ± 0.24
22,CCUCUGGUUACUAUACAACCUACUAGCUCA,0.705 ± 0.055
23,CCUCUGGAUACUAUACUACCUACUACCACA,1.68 ± 0.12

row,Sequence,pre-steady-state target cleavage rate
1,GGUCAGGAUACUAUUCAACCUACUACCUCA,1.79 ± 0.1
2,GGAGACCUUACUGUACAACCUACUACCUCA,0.655 ± 0.077
3,CCUCUGGAUACUAUACAACCUACUCCUCA,0.105 ± 0.022
4,GCUCUGGUUUCUAUACAACCUACUACCUCA,2 ± 0.12
5,GGAGACCAUACUAUACAACCUACUUCCUCA,0.666 ± 0.054
6,GGACUGGAUAUUAUACAACCUACUACCUCA,1.62 ± 0.11
7,CCUCUGGAUAGUAUACAACCUACUUCCUCA,0.21 ± 0.034
8,CCUCACCAUACUAUACAACCUACUACCUCA,2.03 ± 0.12
9,GGAGUCGAUACUAUACAACCUACUACCUCA,1.47 ± 0.091
10,CCUCUCGAUACUAAACAACCUACUACCUCA,2.13 ± 0.14
11,GCUCUGGAUAGUAUACUACCUACUACCUCA,0.858 ± 0.049
12,CCUCUGGAUACUAUAGAACCUACUACCUCA,0.664 ± 0.06
13,GGUGACGAUACUAUACAACCUACUACCUCA,1.82 ± 0.098
14,GGAGUGGUUUCUAUACAACCUACUACCUCA,1.32 ± 0.081
15,GGAGACGAUACAAUACAACCUACUUCCUCA,0.408 ± 0.056
16,GGAGUAGAUACUAUACAACCUACUACCUCA,1.55 ± 0.074
17,CCUCAGGAUACUAUACAUCCUACUACCUCA,2.03 ± 0.12
18,GGACUCCAUACUAUACAACCUACUACCUCA,1.67 ± 0.11
19,GGAGACCAUACUAUACAACCUACUACCUCU [g2:g23:cont:t1U],1.7 ± 0.11
20,CCUCUGGAUACUAUUCAACCUAGUACCUCA,0.085 ± 0.021
21,GGAGACCUUACUAUUCAACCUAGUACCUCA,0.395 ± 0.04
22,CCUCUCCAUACUAUACAACCUACUACCUCA,2.04 ± 0.12
23,GGUCUGAUACUAUACAACCUACUACCUCA,1.79 ± 0.1

row,Sequence,pre-steady-state target cleavage rate
1,GCUUUGGAUACUAUACAACCUACUACCUCA,1.91 ± 0.11
2,GCUCUGGAUACUUACAACCUACUACCUCA,1.18 ± 0.1
3,GGACAGGAUACUAAACAACCUACUACCUCA,1.64 ± 0.11
4,GCUCUGGAUACUAUACAACCUACCUACCUCA,1.63 ± 0.091
5,CCUCUGGAUACUAUACAGACCUACUACCUCA,0.0114 ± 0.0052
6,GCUCUCGAUACUUUACAACCUACUACCUCA,1.69 ± 0.11
7,GGUCUGCAUACUUUACAACCUACUACCUCA,1.48 ± 0.12
8,CCUCAGGAUACUAUUCAACCUACUACCUCA,2.22 ± 0.14
9,GCUCUCGAUACUAUACAACCUACUACCUGA,1.07 ± 0.11
10,GGAGACCUAUCUUUACAACCUACUACCUGA,0.101 ± 0.025
11,CUCUGGAUACUAUACAACCUACUACCUCA,2.17 ± 0.14
12,GGAGACGAUUCUAUACAACCUACUACGUCA,0.92 ± 0.069
13,UCUCUGGAUACUAUACAACCUACUACCUCA,2.04 ± 0.1
14,CCUCCGGAUACUAUACAACCUACUACCUCA,2.08 ± 0.14
15,GGUCAGGAUUCUAUACAACCUACUACCUCA,1.77 ± 0.12
16,GCUCUCGAUACUAUACAACCUACUACGUCA,1.24 ± 0.079
17,GGAGUUGAUACUAUACAACCUACUACCUCA,1.97 ± 0.13
18,GCUCUCGAUACAAUACAACCUACUACCUCA,2.07 ± 0.12
19,GGUCUGGAAUACUAUACAACCUACUACCUCA,1.83 ± 0.11
20,GCUCUGCAUACUUUACAACCUACUACCUCA,1.68 ± 0.11
21,CCUCUGAAUACUAUACAACCUACUACCUCA,2.09 ± 0.13
